From PubChem BioAssay (NCATS)
Results filed as inconclusive are left out. A call without a number means that no potency is given here. Activity calls are given as the source filed them. Calls come from the whole dose curve; as a rule, active = well fitted cell-killing curve with a large enough effect; inconclusive = small, poorly fitted or top-dose-only effect; inactive = no such curve, though single readings can be large or run the other way.

experiment: Cell Viability - LYMP2-001 (AID 921); conditions: LYMP2-001 lymphoblastoid cell viability; series mostly up to 92.2 µM; note: nearly all actives have a fitted effect of over 70% in size
From the text: NIH Chemical Genomics Center [NCGC]
NIH Molecular Libraries Screening Centers Network [MLSCN]
National Institutes of Environmental Health Sciences [NIEHS]
National Toxicology Program [NTP]
We have developed a 1536-well cell-based assay for quantitative high throughput screening (qHTS) against a number of cell lines to determine in vitro cytotoxicity of small molecules. This particular assay uses a human lymphoblastoid cell line (LYMP2-001) purchased from Coriell Institute for Medical Research.
NCGC Assay Protocol Summary:
The CellTiter-Glo luminescent cell viability assay (Promega) is a homogeneous method to measure the number of viable cells in culture. The end point readout of this assay is based on quantitation of intracellular ATP, an indicator of metabolic activity, using the luciferase reaction. Luciferase catalyzes the oxidation of beetle Luciferin to oxyluciferin and light in the presence of ATP. The luminescent signal is proportional to amount of ATP present.
Using the CellTiter-Glo luminescent cell viability assay, the amount of cellular ATP was measured in the lymphoblastoid cell line with complete culture medium following compound treatment for 24 hours. The assay was performed in opaque white Kalypsys 1536-well plates. In the screen, tetraoctylammonium bromide was used as positive control. Library compounds were measured for their ability to cause acute toxicity in the cell line, as reflected by a decrease in intracellular ATP levels, in a concentration-dependent manner. […] AC50 values were determined from concentration-response data modeled with the standard Hill equation.
qHTS protocol for CellTiter Glo lymphoblastoid cellular assay
[Step] [Parameter] [Value] [Description]
1. Reagent; 5 uL; 2500 lymphoblastoid cells/well
2. Time; 5 hr; 37 C incubation
4. Controls; 23 nL; Tetraoctylammonium bromide 6.4pM to 92 uM
5. Time; 24 hr; 37 C incubation
6. Reagent; 5 uL; CellTiter Glo reagent
7. Time; 30 min; Room Temperature
8. Detection; Luminescence; Viewlux plate reader
Keywords: cell viability, cytotoxicity, lymphoblastoid cell line, luminescence, NTPHTS, NTPHTS_NCGC, NIEHS, DSSTox, MLSMR, MLSCN, NIH Roadmap, qHTS, NCGC
Potency is the fitted concentration of half-maximal effect.

SMILES | Potency
CCCCNCC | inactive
CCc1ccc(C(c2ccc(CC)cc2)C(Cl)Cl)cc1 | inactive
O=C(O)/C=C/c1ccc(/C=C/C(=O)O)cc1 | inactive
CCCCCCCCOc1ccc(C(=O)O)cc1 | inactive
Nc1cc([N+](=O)[O-])ccc1O | inactive
c1cc2c3c(c1)ccc1cccc(c13)C2 | inactive
c1ccc(Nc2cccc3ccccc23)cc1 | inactive
Cc1ccccc1OCC1CO1 (stereo not given) | inactive
C=C1CC[C@H](O)C/C1=C/C=C1\CCC[C@]2(C)[C@@H]([C@H](C)CCCC(C)C)CC[C@@H]12 | 39.8 µM (active)
CCOc1ccc2nc(N)sc2c1 | inactive
C[Si](C)(C)Cl | inactive
Cc1cccnc1 | inactive
OCC(CO)(CBr)CBr | inactive
O=c1[nH]ncc2ccccc12 | inactive
C=CC(=O)CC | inactive
CCCC(=O)OC(=O)CCC | inactive
Cc1cc2nc(N)sc2cc1C | inactive
CN(C)c1ccc(C(=N)c2ccc(N(C)C)cc2)cc1 | 31.6 µM (active)
CCOC(=O)C1OC1c1ccccc1 (stereo not given) | inactive
O=C(O)c1ccc([N+](=O)[O-])cc1 | inactive

SMILES | Potency
Oc1ccc(O)c2c(O)cccc12 | 50.1 µM (active)
CCN(CC)c1ccc2c(C)cc(=O)oc2c1 | inactive
Cc1ccc2ccc3cccc4ccc1c2c34 | inactive
O=[N+]([O-])c1cc(Cl)c(Cl)c(Cl)c1Cl | inactive
CC(=O)OC1CC(C)OC(C)O1 (stereo not given) | inactive
c1c[nH]cn1 | inactive
Cc1ccc(S(N)(=O)=O)cc1 | inactive
NC(=O)Nc1nc2ccccc2[nH]1 | inactive
Brc1cc(Oc2cc(Br)c(Br)c(Br)c2Br)c(Br)c(Br)c1Br | inactive
CC(CCC(=O)O)(c1ccc(O)cc1)c1ccc(O)cc1 | inactive
O=[N+]([O-])c1ccc(F)cc1F | 50.1 µM (active)
Oc1c(Cl)cc(Cl)c(Cl)c1Cl | inactive
O=C(OCc1ccccc1)c1ccccc1O | inactive
Oc1cc(Cl)cc(Cl)c1Cl | inactive
O=[N+]([O-])c1cc(N(CCO)CCO)ccc1NCCO | inactive
CCCCC(CC)COP(=O)(OCC(CC)CCCC)OCC(CC)CCCC (stereo not given) | inactive
CCCCCCCCC1CO1 (stereo not given) | inactive
C=CC(C)(O)CCCC(C)CCCC(C)CCCC(C)C (stereo not given) | inactive
CCCCCCN | inactive
C/C(Cl)=C/CCl | inactive
